Assay results taken from PubChem BioAssay (Tox21).
Inconclusive results are not listed. Activity calls are given as the source filed them. Unless noted, calls follow the shape of the dose curve; as a rule, active = well fitted curve in the direction sought with a large enough effect in the repeat runs; inconclusive = weak or mixed curves; inactive = no such curve, though single readings can be large; an effect the other way counts as inactive or inconclusive.

Key:
[1] = A CellTox Green Cytotoxicity Assay to monitor cytotoxicity in HEK293 cells - 32 hour (AID 1224881); also: nearly all actives have a fitted effect of over 40% in size
Summary of the method: (§1)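 Nonlytic real-time cytotoxicity: HEK293 + CellTox Green reagent plated, 5 h preincubation, pintool compound addition (23 nL in DMSO), 37 C for 40 h, fluorescence measured at successive time points.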

[2] = A CellTox Green Cytotoxicity Assay to monitor cytotoxicity in HepG2 cells - 0 hour (AID 1224882); also: nearly all actives have a fitted effect of over 35% in size
Summary of the method: (§2)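 Read-out is fluorescence of a cyanine dye excluded from live cells that stains DNA of dead HepG2 cells, with signal proportional to cytotoxicity. Plates were read at 0, 8, 16, 24, 32 and 40 h after compound addition.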

[3] = A CellTox Green Cytotoxicity Assay to monitor cytotoxicity in HepG2 cells - 32 hour (AID 1224883); also: nearly all actives have a fitted effect of over 50% in size
Summary of the method: as §2

[4] = A CellTox Green Cytotoxicity Assay to monitor cytotoxicity in HEK293 cells - 8 hour (AID 1224884); also: nearly all actives have a fitted effect of over 35% in size
Summary of the method: as §1

[5] = qHTS RealTime-Glo MT Cell Viability Assay in HepG2 cells - 16 hour (AID 1224885); also: nearly all actives have a fitted effect of over 50% in size
Summary of the method: (§3)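 qHTS, HepG2, 600 cells/well, RealTime-Glo (NanoLuc + prosubstrate) added with cells; 5 h preincubation; DMSO compound addition; 37 C; luminescence at 0/8/16/24/32/40 h.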

[6] = qHTS RealTime-Glo MT Cell Viability Assay in HEK293 cells - 24 hour (AID 1224886); also: top concentration of the series differs between compounds; nearly all actives have a fitted effect of over 50% in size
Summary of the method: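 Assay medium contained NanoLuc luciferase plus cell-permeant prosubstrate, added with HEK293 cells at 600 cells/well. After 5 h at 37 C/5% CO2 compounds were added; plates stayed at 37 C for 40 h with serial luminescence reads.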

[7] = qHTS RealTime-Glo MT Cell Viability Assay in HEK293 cells - 8 hour (AID 1224887); also: top concentration of the series differs between compounds; nearly all actives have a fitted effect of over 50% in size
Summary of the method: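 Cells were seeded together with NanoLuc luciferase and a prosubstrate that viable cells reduce to a luciferase substrate. After a 5 h incubation at 37 C/5% CO2, compounds were added and luminescence was measured repeatedly during 40 h of treatment.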

[8] = A CellTox Green Cytotoxicity Assay to monitor cytotoxicity in HEK293 cells - 16 hour (AID 1224888); also: nearly all actives have a fitted effect of over 35% in size
Summary of the method: as §1

[9] = qHTS RealTime-Glo MT Cell Viability Assay in HepG2 cells - 0 hour (AID 1224889); also: nearly all actives have a fitted effect of over 50% in size
Summary of the method: as §3

[10] = A CellTox Green Cytotoxicity Assay to monitor cytotoxicity in HepG2 cells - 8 hour (AID 1224890); also: nearly all actives have a fitted effect of over 45% in size
Summary of the method: as §2

[11] = qHTS assay to identify small molecule antagonists of the estrogen receptor alpha (ER-alpha) signaling pathway using the BG1 cell line in the presence of 0.1 nM 17-beta-estradiol - cell viability counter screen (AID 1259241); also: nearly all actives have a fitted effect of over 40% in size
Summary of the method: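 CellTiter-Fluor read (30 min, 37C) on ER-alpha/ERE-luc VM7Luc4E2 cells; 22 hr compound treatment; agonist 0.1 nM E2 final; same-well multiplex.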

[12] = qHTS assay to identify small molecule antagonists of the androgen receptor (AR) signaling pathway using the MDA cell line in the presence of 0.5 nM R1881 - cell viability counter screen (AID 1259242); also: nearly all actives have a fitted effect of over 45% in size
Summary of the method: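 Counter screen for cytotoxicity run in the same wells as the AR antagonist reporter screen: MDA-kb2 cells were treated 16 hr with test compounds and 0.5 nM R1881, then live-cell protease activity was measured by fluorescence.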

[13] = qHTS assay to identify small molecule phospholipidosis (PLD) inducers (AID 1259344; active = well fitted curve in the direction sought with a large enough effect; an effect the other way counts as inactive or inconclusive)
Summary of the method: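 Quantitative HTS in HepG2: compound plus LipidTOX Red dye for 24 h, paraformaldehyde fixation with Hoechst 33342, widefield high-content imaging; amiodarone as positive and DMSO as negative control.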

[14] = qHTS assay to identify small molecule HDAC inhibitors (AID 1259364); also: top concentration of the series differs between compounds; nearly all actives have a fitted effect of over 45% in size
Summary of the method: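 Luminescence from a cell-permeant luminogenic class I/II HDAC substrate reports endogenous deacetylase activity in intact HCT-116 cells treated with compounds for 2 h.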

[15] = qHTS assay to identify small molecule HDAC inhibitors - cell viability counter screen (AID 1259365)
Summary of the method: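 To flag cytotoxic hits, 1,500 wild-type HCT-116 cells per well, plated the day before, receive test compounds for 2hr at 37 C before CellTiter-Glo reagent and a luminescence read.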

[16] = qHTS assay to identify small molecule agonists of the sonic hedgehog signaling (Shh) pathway - cell viability counter screen (AID 1259366); also: nearly all actives have a fitted effect of over 50% in size
Summary of the method: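 Fluorescence from CellTiter-Fluor reports live cells in this counter screen. NIH/3T3-derived Gli1-Luc reporter cells receive test compounds for 24hr at 37C; reagent goes in at 23hr.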

[17] = qHTS assay to identify small molecule antagonists of the sonic hedgehog signaling (Shh) pathway - cell viability counter screen (AID 1259367); also: nearly all actives have a fitted effect of over 55% in size
Summary of the method: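 Seed 3T3 Gli1-Luc cells at 2,000 per well; incubate 4 hr; add compound in DMSO, then conditioned medium; incubate at 37C with 5% CO2; add CellTiter-Fluor after 23 hr; read fluorescence 1 hr later.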

[18] = qHTS assay to identify small molecule agonists of the sonic hedgehog signaling (Shh) pathway (AID 1259368; calls by dose curve;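 also: NIH/3T3-derived 3T3Gli1-Luc cells carrying a stable Gli1-driven firefly luciferase reporter; series mostly up to about 92 µM; nearly all actives have a fitted effect of over 15% in size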)
Summary of the method: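 3T3Gli1-Luc (NIH/3T3 clone, stable Gli1-Luc); 4 hr pre-incubation, then cpd in DMSO 24 hr, 37 C/5% CO2; luciferase reagent 30 min RT; luminescence.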

[19] = biological target: Estrogen receptor (Homo sapiens) (UniProt P03372); assay: qHTS assay to identify small molecule antagonists of the estrogen receptor alpha (ER-alpha) signaling pathway using the BG1 cell line in the presence of 0.1 nM 17-beta-estradiol (AID 1259244); also: nearly all actives have a fitted effect of over 50% in size
Summary of the method: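 Cells: VM7Luc4E2, endogenous ER-alpha, 4x ERE-luc stable. Pre-culture 5 d, phenol red-free, charcoal-stripped FBS. Plated 24 h, compound + E2 0.1 nM final, 22 h 37C/5% CO2. Readout ONE-Glo luminescence.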

[20] = biological target: Androgen receptor (Homo sapiens) (UniProt P10275); assay: qHTS assay to identify small molecule antagonists of the androgen receptor (AR) signaling pathway using the MDA cell line in the presence of 0.5 nM R1881 (AID 1259243); also: nearly all actives have a fitted effect of over 50% in size
Summary of the method: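 Luciferase luminescence is the read-out: compounds are tested for suppressing 0.5 nM R1881-driven MMTV reporter activity in MDA-kb2 cells after 16 hr at 37C.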

Measured: Potency

Androgen receptor (Homo sapiens), sequence (P10275 whole entry, looked up): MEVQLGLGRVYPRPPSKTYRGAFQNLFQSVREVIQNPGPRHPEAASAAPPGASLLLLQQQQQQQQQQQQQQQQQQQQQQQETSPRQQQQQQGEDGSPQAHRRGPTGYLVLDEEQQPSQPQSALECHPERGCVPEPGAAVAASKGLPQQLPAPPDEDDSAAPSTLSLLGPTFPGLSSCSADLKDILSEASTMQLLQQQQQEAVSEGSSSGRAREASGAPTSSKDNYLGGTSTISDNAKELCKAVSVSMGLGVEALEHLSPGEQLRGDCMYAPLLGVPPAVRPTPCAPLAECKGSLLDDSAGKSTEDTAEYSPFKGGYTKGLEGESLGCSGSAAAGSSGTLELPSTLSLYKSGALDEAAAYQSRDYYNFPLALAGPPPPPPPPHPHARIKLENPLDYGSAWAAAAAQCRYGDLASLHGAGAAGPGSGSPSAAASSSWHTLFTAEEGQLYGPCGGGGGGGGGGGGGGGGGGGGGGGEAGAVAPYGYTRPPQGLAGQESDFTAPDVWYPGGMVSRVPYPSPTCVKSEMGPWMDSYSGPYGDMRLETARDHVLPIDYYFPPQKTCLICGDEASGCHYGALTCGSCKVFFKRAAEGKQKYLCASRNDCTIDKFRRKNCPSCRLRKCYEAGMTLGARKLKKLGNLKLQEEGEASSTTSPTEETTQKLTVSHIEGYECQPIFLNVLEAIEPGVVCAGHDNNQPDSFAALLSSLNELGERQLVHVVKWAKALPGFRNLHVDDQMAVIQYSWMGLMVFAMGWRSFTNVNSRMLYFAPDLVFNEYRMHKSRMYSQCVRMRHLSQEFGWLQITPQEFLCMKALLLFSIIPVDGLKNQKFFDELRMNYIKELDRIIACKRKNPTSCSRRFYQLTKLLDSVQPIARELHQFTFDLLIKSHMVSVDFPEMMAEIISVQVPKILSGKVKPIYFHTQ
Estrogen receptor (Homo sapiens), sequence (P03372 whole entry, looked up): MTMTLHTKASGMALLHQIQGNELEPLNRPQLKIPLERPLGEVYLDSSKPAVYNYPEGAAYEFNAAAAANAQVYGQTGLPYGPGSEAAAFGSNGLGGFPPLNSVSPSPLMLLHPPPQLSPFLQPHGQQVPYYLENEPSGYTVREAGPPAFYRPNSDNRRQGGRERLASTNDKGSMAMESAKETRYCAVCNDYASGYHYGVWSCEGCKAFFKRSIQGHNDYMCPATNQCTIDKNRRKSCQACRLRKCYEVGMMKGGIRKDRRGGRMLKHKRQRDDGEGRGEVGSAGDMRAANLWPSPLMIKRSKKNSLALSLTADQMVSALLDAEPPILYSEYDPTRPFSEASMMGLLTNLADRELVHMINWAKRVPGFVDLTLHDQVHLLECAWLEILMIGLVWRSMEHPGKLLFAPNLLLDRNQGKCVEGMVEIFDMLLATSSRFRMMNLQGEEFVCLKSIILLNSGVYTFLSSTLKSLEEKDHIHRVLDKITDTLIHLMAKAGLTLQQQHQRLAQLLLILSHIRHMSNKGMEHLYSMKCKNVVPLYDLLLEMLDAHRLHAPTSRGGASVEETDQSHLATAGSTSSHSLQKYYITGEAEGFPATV

CCCCCCCCCCCCCCCCO
inactive: [1] | [2] | [3] | [4] | [5] | [6] | [7] | [8] | [9] | [10] | [11] | [12] | [13] | [14] | [15] | [16] | [17] | [18]

NCCN1CCNCC1
inactive: [1] | [2] | [3] | [4] | [5] | [6] | [7] | [9] | [10] | [11] | [12] | [14] | [15] | [16] | [17] | [18]

O=C(OCC1CCC2OC2C1)C1CCC2OC2C1 (configuration not stated)
inactive: [1] | [2] | [3] | [4] | [5] | [6] | [7] | [8] | [9] | [10] | [11] | [12] | [19] | [14] | [15] | [18]

Nc1nc(N)nc(-c2ccccc2)n1
inactive: [1] | [2] | [3] | [4] | [5] | [6] | [7] | [8] | [9] | [10] | [11] | [12] | [19] | [15] | [16] | [17] | [18]

CCCOC(=O)c1ccccc1
inactive: [1] | [2] | [3] | [4] | [5] | [6] | [7] | [9] | [10] | [11] | [12] | [13] | [14] | [15] | [16] | [18]

COC(=O)c1cccnc1
inactive: [1] | [2] | [3] | [4] | [5] | [6] | [7] | [8] | [9] | [11] | [12] | [20] | [13] | [15] | [16] | [17] | [18]

CC(=O)OCc1ccccc1
inactive: [1] | [2] | [3] | [4] | [5] | [6] | [7] | [8] | [9] | [11] | [12] | [20] | [19] | [15] | [16] | [17] | [18]

COC(=O)CCCC(=O)OC
inactive: [1] | [2] | [3] | [4] | [5] | [6] | [7] | [8] | [9] | [11] | [12] | [14] | [15] | [16] | [17] | [18]

COCCOC(=O)c1ccccc1C(=O)OCCOC
inactive: [1] | [2] | [3] | [4] | [5] | [6] | [7] | [8] | [9] | [10] | [11] | [12] | [14] | [15] | [16] | [17] | [18]

CN(C)c1ccc(O)c2c1C[C@H]1C[C@H]3[C@H](N(C)C)C(=O)C(C(N)=O)=C(O)[C@@]3(O)C(=O)C1=C2O
inactive: [1] | [2] | [3] | [4] | [5] | [6] | [7] | [8] | [9] | [11] | [12] | [19] | [13] | [14] | [15] | [16] | [18]

C[Si]1(C)O[Si](C)(C)O[Si](C)(C)O[Si](C)(C)O1
inactive: [1] | [2] | [3] | [4] | [5] | [6] | [7] | [8] | [9] | [11] | [12] | [15] | [16] | [18]

O=C(O)/C=C/C(=O)O
inactive: [1] | [2] | [3] | [4] | [5] | [6] | [7] | [9] | [10] | [14] | [15] | [16] | [17] | [18]

CCCCCCC=O
inactive: [1] | [2] | [3] | [4] | [5] | [6] | [7] | [9] | [11] | [12] | [19] | [14] | [15] | [16] | [18]

CCO[Si](CCCN)(OCC)OCC
inactive: [1] | [2] | [3] | [4] | [5] | [6] | [7] | [8] | [9] | [11] | [12] | [15] | [16] | [17] | [18]

CSc1ccc(Cl)cc1
inactive: [1] | [2] | [3] | [4] | [5] | [6] | [7] | [8] | [9] | [11] | [12] | [20] | [19] | [15] | [16] | [18]

CC1(C)OC[C@@H]2O[C@@]3(C(=O)O)OC(C)(C)O[C@H]3[C@@H]2O1
inactive: [1] | [2] | [3] | [4] | [5] | [6] | [7] | [9] | [11] | [12] | [13] | [14] | [15] | [16] | [17] | [18]
